From PubChem BioAssay AID1508649 (National Center for Advancing Translational Sciences (NCATS), 2021)
Screen size: about 43,000 compounds; about 830 (1.9%) were called active. Not shown: some 30% with an inconclusive outcome. The sample as a whole holds a higher share of actives than the screen did. Values without a mark were called inactive. How the source made its calls: active means clear falling dose curves in both reporters; inconclusive means both reporters move, but less clearly or upward; inactive means either reporter flat; the % is the NLuc reporter signal.

Assay: Cell-based coincidence reporter assay to measure PMP22 gene transcription in S16 Pmp22-F2sN cells - Primary screen
Details: S16 Pmp22-F2sN Schwann cells (luciferase reporters placed in the Pmp22 gene), FLuc/NLuc coincidence luminescence, 24 h; series mostly up to 57.5 µM; activity change, negative = inhibition: at the top concentration
From the text: Assay Provider: Jim Inglese Ph.D. National Center for Advancing Translational Science, National Institutes of Health, Rockville, MD CMT is a heterogeneous group of neurological disorders that affect approximately 1 in 2,500 people. In particular, the most common form of CMT, CMT1A is genetically linked to the duplication of the PMP22 gene which leads to Schwann cell overexpression, thus manifesting itself as a typical case of dose-sensitive diseases. To identify small molecule compounds that can mediate the expression of PMP22 we developed a phenotypic assay screening strategy by utilizing genome editing techniques to construct Schwann cell lines containing novel reporter technology to monitor the transcriptional or translational regulation of PMP22. For high sensitivity we use a bioluminescent reporter system embedded in the 3' UTR of the PMP22 gene (S16(c9) Pmp22-F2sN) to identify compounds that inhibit gene expression. […] We can further discriminate the effect of all transcriptionally active molecules on PMP22 translation or stability with an assay that incorporates a short NLuc peptide (HiBiT) at the C-terminus of expressed PMP22 (S16(f8) PMP22-HiBiT) allowing alpha complementation and luminescence detection of membrane-associated PMP22 protein. These assays were screened against the NCATS Sytravon Library Collection. Miniaturization of these assays to 1536-well plate format for quantitative high throughput screening (qHTS) yielded rich data sets immediately from the qHTS assay (S16(c9) Pmp22-F2sN), when compared with data from a cell viability assay (Cell TiterGlo) to identify compounds that decreased the output signals through cellular toxicity to streamline the selection process of actives for subsequent characterization using the HiBiT assay (S16(f8) PMP22-HiBiT).
Cell-based coincidence reporter assay to measure PMP22 gene transcription in S16 Pmp22-F2sN cells PROTOCOL TABLE (format as described by Inglese J, Shamu CE and Guy RK. 2007) SEQUENCE No. (e.g., 1, 2, 3, etc.); […] (e.g., Cells, Incubation, Reagent, etc.); VALUE and DESCRIPTION. 1. Cells. Add 500-1,000 cells in 4 uL in growth media (DMEM High Glucose, No Phenol Red media + 10% heat-inactivated FBS + 1% Pen/Strep supplemented media) per well into Greiner 1536-well white/solid bottom high base, TC-treated plates. 2. Compounds. Library compounds and controls added at 23nL per well, transferred by Pin Tool. 3. Incubation. Incubate plates at 37C, 5% CO2, 95% RH for 24 h. 4. Reagent. Add 3.5uL Nano-Glo Dual-Luciferase Reporter Assay System reagent 1: Lysis and FLuc reagent per well of Greiner 1536-well plates. 5. Incubation. Incubate plates at room temperature for 10 min., protect from light. 6. Detector. FLuc luminescence measured using CCD-based camera (Viewlux). 7. Reagent. Add 3.5uL Nano-Glo Dual-Luciferase Reporter Assay System reagent 2: Stop&Glo reagent per well of Greiner 1536-well plates. 8. Incubation. Incubate plates at room temperature for 10 min., protect from light. 9. Detector. NLuc luminescence measured using CCD-based camera (Viewlux). NOTES (numbers refer to Sequence numbers above; values are from representative experiments) 6. Luminescence Read #1 (FLuc): Clear filter; Exposure = 10 sec, Gain = High, Speed = Slow, Binning = 2X 9. Luminescence Read #2 (NLuc): Clear filter; Exposure = 1 sec, Gain = High, Speed = Slow, Binning = 2X REFERENCES: 1. Inglese J, Shamu CE and Guy RK, Reporting data from high throughput screening of small molecule libraries, Nature Chemical Biology, 2007, 3(8): 438-441. doi.org/10.1038/nchembio0807-438 2. Yasgar A, Shinn P, Jadhav A, Auld DS, Michael S, Zheng W, Austin CP, Inglese J and Simeonov A, Compound Management for Quantitative High-Throughput Screening. J. Assoc. Lab. Auto., 2008, 13: 79-89. doi: 10.1016/j.jala.2007.12.004
On the % scale 0 is the no-effect control and ±100 the full control effect; potency means the concentration at half of the fitted maximal effect.

Compound | activity change, negative = inhibition [%] | Potency
COc1cccc(C(=O)NC2(C(F)(F)F)C(=O)Nc3c2c(=O)[nH]c(=O)n3-c2ccc(C)cc2)c1 (configuration not stated) | -20.3 | 
O=C(Cn1nc(Cc2cccnc2)c2ccccc2c1=O)N1CCN(c2ccccc2F)CC1 | -3.71 | 
Cc1ccc2nc(COc3cccc(NC(=O)Nc4ccc(C)c(Cl)c4)c3)cc(=O)n2c1 | -3.59 | 
Cc1ccccc1CSc1nc2c([nH]c3ccccc32)c(=O)n1C | -13.5 | 
CCOC(=O)c1ccc(NC(=O)c2nc(SCc3ccc(F)cc3)ncc2Cl)cc1 | -29.1 | 
Cc1ccc(CCNC(=O)C2CCN(c3nnc(-n4cccc4CNc4ccc(C)cc4)s3)CC2)cc1 |  | 20 µM (active)
CCC(=O)N1CCc2cc(Br)cc(S(=O)(=O)CCC(=O)N3CCN(c4ccc(F)cc4)CC3)c21 | -7.19 | 
COc1ccc(-c2nn3c(=O)cc(CN4CCN(C(=O)c5ccc(OC)c(OC)c5)CC4)nc3s2)cc1 | 12.8 | 
Cc1ccc2oc(C(=O)Nc3ccc(S(=O)(=O)N4CCCCCC4)cc3)cc(=O)c2c1 | -11 | 
COCC(C)NS(=O)(=O)c1ccc(N2CCCCS2(=O)=O)cc1 (configuration not stated) | -17.4 | 
COc1ccccc1Nc1c2c(nc3ccc(NC(=O)/C=C/c4cc(OC)c(OC)c(OC)c4)cc13)CCCC2 |  | 6.04 µM (active)
COc1ccc(C(=O)COC(=O)CCCC(=O)Nc2cc(C(F)(F)F)ccc2Cl)cc1 | 3.27 | 
Cc1cc(C)c(NC(=O)CSc2nc3ccncc3[nH]2)c(C)c1 | -45.4 | 
CCOc1ccc(N(CC)C(=O)C2CCN(S(=O)(=O)c3cccc4nonc34)CC2)cc1 | -35.2 | 
Cc1ccccc1CNC(=O)Cn1c(C)c2cnn(-c3ccccc3)c(=O)c2c1C | -12.3 | 
COc1ccccc1-c1cc(C(F)(F)F)nc(S(=O)(=O)CCCC(=O)Nc2cc(C)ccc2O)n1 | -12.6 | 
Cc1cccc(NC(=O)CN(c2ccc(C(C)C)cc2)S(=O)(=O)c2c(C)nn(C)c2C)c1C | -1.83 | 
O=C(NCCCN1CCN(c2cccc(Cl)c2)CC1)c1nnc(Cc2ccc(F)cc2Cl)o1 |  | 18.9 µM (active)
COc1ccc(CNC(=O)C2=Cc3cccc(OC)c3OC2)cc1OC | 3.11 | 
Cc1noc(/C=C/N(C)C)c1S(=O)(=O)N1CCCC(C(=O)Nc2cccc(F)c2)C1 (configuration not stated) | -12.4 | 
CCc1ccc(S(=O)(=O)n2ccnc2)cc1 | 0.251 | 
Cc1ccc(CNC(=O)c2c(O)nc3c(C)cccn3c2=O)cc1 | 25.4 | 
CCOCCCNC(=O)c1cc2c(=O)n3ccccc3nc2s1 | -12.9 | 
Cc1ccc(CSc2oc(-c3cccs3)nc2S(=O)(=O)c2ccc(C)cc2)cc1 | 8.14 | 
O=C(c1ccc(C(F)(F)F)cc1)N1CCC(c2nc(-c3ccc(S(=O)(=O)N4CCCC4)cc3)no2)CC1 |  | 14.2 µM (active)
COc1cccc(N2CCN(S(=O)(=O)c3ccc4c(c3)CCCN4C(C)=O)CC2)c1 | -20.8 | 

Compound | activity change, negative = inhibition [%] | Potency
Cc1ccc2ncc(C(=O)Nc3ccc(OC(F)(F)F)cc3)c(=O)n2c1 | -9.44 | 
Cc1cccc(NC(=O)CSc2nc(-c3ccco3)cc(C(F)(F)F)n2)c1C | -2.59 | 
CSc1oc(-c2cccs2)nc1S(=O)(=O)c1ccc(Br)cc1 | 49.8 | 
COc1ccc(NC(C)=O)cc1NC(=O)CN1CCN(c2ccc(F)cc2)CC1 | 4.65 | 
O=C(Nc1ccc2nc(SCCOc3ccccc3)sc2c1)c1ccco1 | -21.5 | 
Cc1cccc(Nc2nc(C)nc(N)c2S(=O)(=O)c2ccccc2)c1 | -24.8 | 
Cc1ccccc1CNC(=O)C(=O)NCC(c1cccs1)S(=O)(=O)c1cccs1 (configuration not stated) | -27.5 | 
CCOC(=O)c1c(C)[nH]c(CCC(=O)NCCCN2CCN(c3cc(C)ccc3C)CC2)c1C |  | 12.1 µM (active)
CCOC(=O)c1ccc(N2C(=O)c3n[nH]c(C)c3C2c2ccc(O)c(OC)c2)cc1 (configuration not stated) |  | 7.51 µM (active)
CCc1ccc(C2CC(=O)c3c([nH]c(C(=O)OCc4ccc(C)cc4)c3C)C2)cc1 (configuration not stated) |  | 10 µM (active)
Cc1c(Cl)cccc1NC(=O)N1CCN(C(=O)c2nsc3ccccc23)CC1 | 6.76 | 
CCn1c(=O)c2cc(C(=O)NCCc3ccc(Cl)cc3)sc2c2ccccc21 | -26.8 | 
CCN(CC)C(=O)CSc1nc2ccsc2c(=O)n1Cc1ccccc1Cl | -22.1 | 
CC(CNC(=O)c1nnc(Cc2cccc(F)c2)o1)c1ccccc1 (configuration not stated) | -15.6 | 
CC(=O)N1CCCc2cc(S(=O)(=O)N3CCCC(C(=O)NCc4ccc(Cl)cc4)C3)ccc21 (configuration not stated) | -50.4 | 
Cc1nnc(N2CCCC(C(=O)NCCN(C)C)C2)c2nn(-c3ccccc3)c(C)c12 (configuration not stated) | -57.6 | 
CCc1ccc(NC(=O)c2cc(S(=O)(=O)N3CCCC(C)C3)cn2C)cc1 (configuration not stated) | -12.6 | 
Cc1cc(F)ccc1NC1(c2ccccc2)C(=O)c2ccccc2C1=O | -17.3 | 
COc1cc(C(=O)N2CCC(c3ccncc3)CC2)cc(OC)c1OC | -7.79 | 
Cc1ccc(OCCSc2nc3ccc(NC(=O)COc4ccc(C)cc4)cc3s2)cc1 |  | 8.91 µM (active)
Cc1cccc(Nc2cc(C)nc(-n3nc(C)cc3C)n2)c1 |  | 9.15 µM (active)
Cc1ccc(Nc2nc3ccccc3nc2-n2nc(C)cc2C)c(Cl)c1 | -3.07 | 
Cc1ccc(NC(=O)C2CCCN2S(=O)(=O)c2cccc3cccnc23)c(C)c1 (configuration not stated) | -8.58 | 
O=C(CN1C(=O)CCn2nc(-c3ccccc3)cc21)NCc1ccccc1 | -8.68 | 
Cc1ccc(C(=O)N2c3ncnn3C3(CCCCC3)[C@@H]3CCCC[C@@H]32)cc1 | -3.73 | 
Cc1cccc(-n2c(SCC(N)=O)nc3c(oc4ccccc43)c2=O)c1 | -13.6 | 
